Assay outcomes as filed in PubChem BioAssay.
aSyn 5UTR act = Activators via SNCA 5'UTR binding, MLPCN | activity score, % (tested at 7.5 µM), hits read low | actives 7.1% (n = 300,000) | AID 1814 | alpha-synuclein 5'UTR reporter, activators screen; in the data active = activity score below about -60%
Active calls of the source: *. A selection follows.

What do the screens show for `COc1ccc(-c2cn3cc(Br)cnc3n2)cc1`?
aSyn 5UTR act: -123*

Results for CCOc1cccc(C(=O)Nc2cccc(-c3nnc(-c4ccccc4)o3)c2)c1 ?
aSyn 5UTR act: -77*

What do the screens show for `Cc1ccc2nc(NC(=O)c3ccc(Cl)s3)sc2c1`?
aSyn 5UTR act: -133*

How did CN(C)c1ccc(/C=N/NC(=O)c2ccco2)cc1 do in these assays?
aSyn 5UTR act: -78*

How did Cc1cc(OCc2cccc(Cl)c2)c(C)cc1CN1CCOCC1 do in these assays?
aSyn 5UTR act: -65*

How did Cc1cccc(/C=C/c2nc3ccccc3c(=O)[nH]2)c1 do in these assays?
aSyn 5UTR act: -94*

How did O=C(NC(=S)Nc1ccc(N2CCCCC2)c(Cl)c1)c1cccs1 do in these assays?
aSyn 5UTR act: -110*

Results for CN(C)c1ccc(NC(=O)CCCc2ccccc2)cc1 ?
aSyn 5UTR act: -120*

Results for CCc1ccc(NC(=O)Nc2cnccn2)cc1 ?
aSyn 5UTR act: -104*

Results for CSc1ccc(N2C(=O)NC3(CCCCC3)C2=O)cc1 ?
aSyn 5UTR act: -111*

How did Cc1cc(C(=O)CN2CC(C)OC(C)C2)c(C)n1-c1ccccc1 (stereo not drawn) do in these assays?
aSyn 5UTR act: -105*

What do the screens show for `CCCCc1ccc(NC(=O)C2CCCO2)cc1` (stereo not drawn)?
aSyn 5UTR act: -97*

How did Cc1ccc(C(=O)N(C)c2nnc(-c3ccncc3)s2)cc1 do in these assays?
aSyn 5UTR act: -107*

How did CN(C)N=Nc1ccc(-c2cn(Cc3ccccc3)cn2)cc1 do in these assays?
aSyn 5UTR act: -74*

How did O=C(Nc1ccc2c(c1)OCO2)c1ccc2nc[nH]c2c1 do in these assays?
aSyn 5UTR act: -112*

Results for C=CCNc1nc(N)c(C(=O)Nc2cc(C)on2)s1 ?
aSyn 5UTR act: -111*

How did COc1cc(/C=N/NC(=O)c2cc(-c3ccccc3)sc2N)cc(OC)c1OC do in these assays?
aSyn 5UTR act: -70*

Results for C#CC(C)(C)NC(=O)c1ccc(-c2ccccc2F)cc1 ?
aSyn 5UTR act: -89*

Results for O=C(Nc1nnc(-c2ccccc2F)s1)C1CCCO1 (stereo not drawn) ?
aSyn 5UTR act: -181*

What do the screens show for `CCNC(=O)c1cc2c(=O)n3cccc(C)c3nc2n(CCc2ccccc2)c1=N`?
aSyn 5UTR act: -105*

Results for CCN(CC)CCOC(=O)C(Cc1ccco1)Cc1cccc2ccccc12 (stereo not drawn) ?
aSyn 5UTR act: 104

How did CCOC(=O)Cc1csc(NC(=O)c2cnc3sc(C)cn3c2=O)n1 do in these assays?
aSyn 5UTR act: -112*

Results for O=C(NC1=NCCS1)Nc1ccccc1 ?
aSyn 5UTR act: -121*

Results for O=C(NCCc1ccccn1)c1ccc2nc(Cc3ccccc3F)oc2c1 ?
aSyn 5UTR act: -111*

Results for Cc1cccc(-n2c(=S)[nH]c3c(oc4ccccc43)c2=O)c1 ?
aSyn 5UTR act: -88*

What do the screens show for `N/C(=N\OC(=O)c1ccccc1Br)c1cccc([N+](=O)[O-])c1`?
aSyn 5UTR act: -77*

What do the screens show for `OCCNc1c2ccccc2nc2ccccc12`?
aSyn 5UTR act: -167*

Results for CCOc1ccc(NC(=O)Nc2cc(C)ccc2F)cc1 ?
aSyn 5UTR act: -199*

Results for CC1CCCCC1NC(=O)/C=C/c1nc2ccccc2s1 (stereo not drawn) ?
aSyn 5UTR act: -148*

How did O=[N+]([O-])c1cc(Br)cc(C=Nc2ccc3c(c2)OCO3)c1O do in these assays?
aSyn 5UTR act: -89*

Results for Cc1nonc1C1CCCN1C(=O)c1cc(COc2ccc(F)cc2F)on1 (stereo not drawn) ?
aSyn 5UTR act: -126*

How did COc1cccc(-c2nn(C)c3sc(C(=O)NCCCN(C)Cc4ccccc4)cc23)c1 do in these assays?
aSyn 5UTR act: -76*

Results for Cc1c(CCC(=O)N2CCC(C(=O)O)(c3ccccc3)CC2)c(=O)oc2cc3oc4c(c3cc12)CCCC4 ?
aSyn 5UTR act: 67

What do the screens show for `Cc1oc(/N=C/c2ccc3c(c2)OCO3)c(C#N)c1C`?
aSyn 5UTR act: -74*

Results for COc1cc2c(cc1NC(=O)COC(=O)CNC(=O)c1ccccc1)oc1ccccc12 ?
aSyn 5UTR act: -94*

Results for Cc1ccc(C)c(Nc2nc(N)c3ccccc3n2)c1 ?
aSyn 5UTR act: -157*

What do the screens show for `Cc1cc(NC(=O)COc2cccc(Oc3ccccc3)c2)no1`?
aSyn 5UTR act: -122*

What do the screens show for `O=C(Nc1cccc2cccnc12)c1cc(F)c(F)cc1Cl`?
aSyn 5UTR act: -74*

How did CC(=O)Nc1ccc2nc(NC(=O)c3ccc([N+](=O)[O-])o3)sc2c1 do in these assays?
aSyn 5UTR act: -100*

What do the screens show for `Cc1cc(NC(=O)c2ccccc2)ncc1NC(=O)c1cccs1`?
aSyn 5UTR act: -103*

Results for Cc1cc2ncc(-c3cccc(Cl)c3)cn2n1 ?
aSyn 5UTR act: -117*

How did O=C(CNc1ccccc1OC(F)F)N1CCc2ccccc21 do in these assays?
aSyn 5UTR act: -289*

How did COc1ccc(C(=O)OCc2csc(C)n2)c(O)c1 do in these assays?
aSyn 5UTR act: -180*

How did Cc1cc(NCCCN)nc(-c2ccccc2O)n1 do in these assays?
aSyn 5UTR act: -69*

How did O=C(c1cccs1)N1CCC(c2ccccc2)C1 (stereo not drawn) do in these assays?
aSyn 5UTR act: -140*

How did O=C(COc1ccccc1Cl)Nc1ccc2c(c1)OCCO2 do in these assays?
aSyn 5UTR act: -151*

Results for Cc1csc2nc(CSc3ccc(Cl)cc3)cn12 ?
aSyn 5UTR act: -103*

What do the screens show for `CC1=Nc2cc(C(=O)NCCCOC(C)C)ccc2Sc2ccc(C)cc21`?
aSyn 5UTR act: 77

Results for Cc1ccccc1Nc1nc(N)nc(CSc2ccc(F)cc2)n1 ?
aSyn 5UTR act: -125*

Results for COc1ccc(-c2nc3ccccc3s2)cc1O ?
aSyn 5UTR act: 85

How did O=[N+]([O-])c1nn(-c2ccc3c(c2)OCCO3)n(O)c1=Nc1ccccc1 do in these assays?
aSyn 5UTR act: 80

How did CC(C)C(=O)Nc1ccc(NC(=O)c2cccs2)cn1 do in these assays?
aSyn 5UTR act: -132*

Results for Cc1ccc(C=Nc2ccccc2C(N)=O)cc1 ?
aSyn 5UTR act: -109*

Results for CC(=O)c1ccc(NC(=O)CCc2c(C)nc3ncnn3c2C)cc1 ?
aSyn 5UTR act: -69*

What do the screens show for `COCCNc1nc2sc3c(c2c(=O)n1Cc1ccco1)CCCCC3`?
aSyn 5UTR act: -72*

Results for NC(=O)c1c(NC(=O)c2cnccn2)sc2c1CCCC2 ?
aSyn 5UTR act: -217*

Results for CN1CCN(c2ccc(NC(=O)COc3ccccc3Cl)cc2)CC1 ?
aSyn 5UTR act: -65*

Results for COc1cc(NC(=O)/C=C/c2ccccc2[N+](=O)[O-])cc(OC)c1 ?
aSyn 5UTR act: -114*

What do the screens show for `c1ccc(CC2CCN(C3=Nc4cccc5cccc3c45)CC2)cc1`?
aSyn 5UTR act: -95*

What do the screens show for `CC(C)n1c(/C=C/[C@@H](O)C[C@@H](O)CC(=O)O)c(-c2ccc(F)cc2)c2ccccc21`?
aSyn 5UTR act: 64

How did O=C(Nc1ccc(N2CCCC2)c(Cl)c1)c1ccc2c(c1)OCCO2 do in these assays?
aSyn 5UTR act: -78*

What do the screens show for `Nc1c(C(=O)Nc2cccc(Cl)c2Cl)sc2nc(-c3cccnc3)ccc12`?
aSyn 5UTR act: -62*

What do the screens show for `O=C1C(C=NCc2ccco2)=C(O)c2ccccc21`?
aSyn 5UTR act: -141*

Results for c1ccc(OCCSc2nnnn2-c2ccccc2)cc1 ?
aSyn 5UTR act: -86*

Results for CCc1ccc(/C=N/NC(=O)c2c[nH]c3ccccc23)s1 ?
aSyn 5UTR act: -132*

Results for COc1cccc(C2CC(=O)Nc3cc4c(cc32)CCC4)c1 (stereo not drawn) ?
aSyn 5UTR act: 84

How did Cc1ccnc(NC(=O)CCNC(=O)c2ccccc2Cl)c1 do in these assays?
aSyn 5UTR act: -103*
